The list is not random: actives were taken first. Their share in the collection is about 2.7%.
IDE cell activ: boosts human insulin-degrading enzyme activity in HEK cells; actives 0.073% (n = 340,000); FAbeta-B cleavage, fluorescence polarization; 0% vehicle, 100% cell-free pure enzyme wells; activation, % at 5.96 µM; P14735;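 active = activation above the mean of all tested compounds plus 3 SD, set per screening campaign, cut at about 17% in these data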
TMEM16A act: mouse TMEM16A channel activation, primary screen. B-score at 10 µM. AID 623877. Q8BHY3. HEK293 TMEM16A/YFP-H148Q/I152L, iodide quench fluorescence; stronger effect = lower value. actives 0.3% (n = 340,000);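 active = fluorescence-ratio B-score plate-corrected deviation score at least 3 library SD below zero, with starting fluorescence score within 5 deviations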;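 note: channel opened by trigger with iodide after compound preincubation; score built on the fluorescence ratio of max minus min over baseline; more negative score means more quench and so TMEM16A activation or potentiation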
CHT inh: inhibits the human high affinity choline transporter. B-score at 10 µM. Q9GZV3. CHT-expressing cells, membrane potential dye, choline response; stronger effect = lower value. actives 0.86% (n = 310,000). AID 488975;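 active = B-score over 3 SD under the library average, and starting fluorescence ratio not unusually high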;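 note: choline stimulus applied at its EC90 after an EC20 pre-addition; B-score computed on integrated fluorescence ratio after choline addition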
IDE cell inh: cellular human IDE inhibition; P14735; HEK cells, FAbetaB cleavage, fluorescence polarization; inhibition, % at 5.59 µM; actives 0.41% (n = 320,000);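 active = percent inhibition above the average of all tested compounds plus 3 SD, set per screening campaign, cut at about 16% in these data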;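 note: IDE supplied by intact live HEK cells; FP after avidin binding of uncleaved biotin substrate so inhibition keeps polarization high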
CHT PAM: allosteric activators of human choline transporter CHT | Q9GZV3 | CHT-expressing cells, membrane potential dye, choline EC20; stronger effect = higher value; LV-AA mutant CHT in HEK293 cells | B-score at 10 µM | actives 0.49% (n = 310,000) | AID 488977;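 active = initial fluorescence not abnormally high and integrated response B-score, plate-corrected, over 3 SD above library mean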
TMEM16A inh: blocks the mouse calcium-activated chloride channel TMEM16A; HEK293 TMEM16A/YFP iodide influx fluorescence, ionomycin; Q8BHY3; AID 588511; actives 1.2% (n = 310,000); normalized B-score (activity score, 25-100; higher = stronger inhibition) at 10 µM;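 active = ratio plate-corrected score three or more library SD toward inhibition, starting fluorescence score within five deviations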;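 note: score derived from kinetic fluorescence span divided by baseline fluorescence per well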
TMEM16A reconf: TMEM16A (mouse) chloride channel inhibition, re-confirmation; inhibition, % at 10 µM; actives 39% (n = 2,300); HEK293 TMEM16A/YFP-H148Q, iodide quench fluorescence; ionomycin added to raise cell calcium; shares compounds with TMEM16A inh; AID 652189;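 active = mean duplicate percent inhibition, scaled so buffer wells are 0 and the reference blocker 100, over three buffer SD above buffer mean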
TMEM16A Ca cntr: alters calcium mobilization in TMEM16A HEK293 cells, counter-screen; actives 2% (n = 2,300); shares compounds with TMEM16A inh; AID 652231; TMEM16A/YFP HEK293, Fluo4 calcium mobilization; calcium response (% of ionomycin), % at 10 µM;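 active = duplicate-averaged calcium signal over 20% of the ionomycin maximum, relative to buffer baseline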;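 note: each well's signal is peak minus trough fluorescence divided by its pre-addition baseline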
Parental YFP cnt: counter-screen for TMEM16A inhibitors: effect in parental YFP-HEK293 cells. shares compounds with TMEM16A inh. iodide YFP quench, ionomycin. YFP ratio F(max-min)/F0 at 10 µM. 2,300 tested, under 10 active. AID 652233;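 active = yellow fluorescent protein signal ratio exceeding the buffer control mean by over 5 SD of those controls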;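 note: ratio is mean of duplicate wells from kinetic YFP trace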
ClC-1 inh: rat ClC-1 inhibition, TMEM16A specificity screen. shares compounds with TMEM16A inh. ratio percent, % at 10 µM. CHO ClC-1-YFP, iodide influx fluorescence quench; iodide control reads 0, buffer control 100. 2,300 tested, under 10 active;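 active = duplicate-mean ratio percent above the mean of iodide-only control wells, which defines zero, plus 5 of their SD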;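 note: higher percent means stronger block of ClC-1 iodide influx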
Of the large screens only hits and unclear results are named; the others gave an inactive call (follow-up assays come after a bar, where shown).

COCC(=O)Nc1ccc(C)c(Cl)c1	TMEM16A inh 100 | TMEM16A reconf inactive | TMEM16A Ca cntr inactive | Parental YFP cnt inactive | ClC-1 inh inactive
Fc1cccc(Cl)c1CSc1nnnn1-c1ccc2c(c1)OCO2	TMEM16A inh 25 | TMEM16A reconf inactive | TMEM16A Ca cntr inactive | Parental YFP cnt inactive | ClC-1 inh inactive
CN(c1ccccc1)S(=O)(=O)c1cccc(NC(=O)CSc2nnc(N)s2)c1	TMEM16A inh 100 | TMEM16A reconf 35% | TMEM16A Ca cntr inactive | Parental YFP cnt inactive | ClC-1 inh inactive
Cc1cc(N)ccc1NC(=O)c1ccccc1	TMEM16A inh 100 | TMEM16A reconf inactive | TMEM16A Ca cntr inactive | Parental YFP cnt inactive | ClC-1 inh inactive
Cn1c(=O)[nH]c2c(c1=O)CCO2	none (no result: CHT inh, IDE cell inh, CHT PAM, TMEM16A inh)
CC1(C)CC2CC(C)(CN2S(=O)(=O)c2ccc(N)cc2)C1 (centres undefined)	TMEM16A inh 25 | TMEM16A reconf inactive | TMEM16A Ca cntr inactive | Parental YFP cnt inactive | ClC-1 inh inactive
Cc1coc2cc3oc(=O)c(CCC(=O)N4CCC(C(=O)O)(c5ccccc5)CC4)c(C)c3cc12	none
COc1cc(C(=O)NCCOc2cccc(C)c2)c(Br)c(OC)c1OC	none
CCc1ccc(OCCNC(=O)c2ccccc2SCc2ccc(F)cc2)cc1	none
COC(=O)CSc1nc2sc3c(c2c(=O)n1-c1ccc(OC)cc1)CCN(C)C3	none (no result: CHT inh, IDE cell inh, CHT PAM, TMEM16A inh)
COc1ccccc1C(=O)OCCc1ccccc1	none (no result: CHT inh, IDE cell inh, CHT PAM, TMEM16A inh)
COc1ccc(CC2(CO)CCN(S(=O)(=O)c3cccc4cccnc34)CC2)cc1	none
O=c1cc(-c2ccccc2)oc2cc(O)ccc12	none (no result: CHT inh, IDE cell inh, CHT PAM, TMEM16A inh)
Cc1ccc(-n2nc3c(c2NC(=O)c2ccccc2)CS(=O)(=O)C3)cc1C	none
COC(=O)c1c(NC(=O)c2ccc(OC(C)C)cc2)sc2c1CC(C)(C)NC2(C)C	TMEM16A inh 100 | TMEM16A reconf inactive | TMEM16A Ca cntr inactive | Parental YFP cnt inactive | ClC-1 inh inactive
COc1ccc2cc([C@H](C)C(=O)N(C)Cc3ccccc3N3CCCC3)ccc2c1	none | TMEM16A reconf 22% | TMEM16A Ca cntr inactive | Parental YFP cnt inactive | ClC-1 inh inactive
CC(C)(C)c1ccc(C(=O)Nc2cccc3ncccc23)cc1	none | TMEM16A reconf 30% | TMEM16A Ca cntr inactive | Parental YFP cnt inactive | ClC-1 inh inactive
CN(C)S(=O)(=O)c1cc(NC(=O)COC(=O)Cc2cccc3ccccc23)ccc1Cl	TMEM16A inh 25 | TMEM16A reconf inactive | TMEM16A Ca cntr inactive | Parental YFP cnt inactive | ClC-1 inh inactive
O=C(NCCC1=CCCCC1)c1ccc(Cl)c(S(=O)(=O)Nc2ccccc2)c1	TMEM16A inh 100 | TMEM16A reconf inactive | TMEM16A Ca cntr inactive | Parental YFP cnt inactive | ClC-1 inh inactive
Cc1csc2ncnc(N3CCN(C(=O)Nc4ccc(OC(F)(F)F)cc4)CC3)c12	TMEM16A inh 100 | TMEM16A reconf 16.5% | TMEM16A Ca cntr inactive | Parental YFP cnt inactive | ClC-1 inh inactive
CC(NC(=O)Cn1cc2c(n1)CCCCC2)c1ccccc1 (centres undefined)	TMEM16A inh 25 | TMEM16A reconf inactive | TMEM16A Ca cntr inactive | Parental YFP cnt inactive | ClC-1 inh inactive
CC(C)CNC(=O)C(=O)NCC1OCCN1S(=O)(=O)c1cccs1 (centres undefined)	none
COCCN(C(=O)CCC(=O)Nc1nccs1)C(C(=O)NC(C)(C)C)c1ccc(F)cc1 (centres undefined)	TMEM16A inh 100 | TMEM16A reconf inactive | TMEM16A Ca cntr inactive | Parental YFP cnt inactive | ClC-1 inh inactive
C[C@H](C(=O)NCc1ccccc1)C(=O)c1ccccc1	none
COc1cc(NS(=O)(=O)c2ccc(NC(C)=O)cc2)nc(OC)n1	none
Cc1cc(C(=O)CSc2nc3ccccc3[nH]2)c(C)n1CC1CCCO1 (centres undefined)	TMEM16A inh 25 | TMEM16A reconf inactive | TMEM16A Ca cntr inactive | Parental YFP cnt inactive | ClC-1 inh inactive
Cn1c(=O)c(NCCc2ccccc2)c2c3c(cccc31)C(=O)c1ccccc1-2	none
Cc1ccc(S(=O)(=O)Cc2ccc(C(=O)N3CCN(c4ccccn4)CC3)o2)cc1	none
Cc1cc(NS(=O)(=O)c2ccc(NC(=O)c3cnc4sccn4c3=O)cc2)nc(C)n1	none
N#Cc1c(-c2ccccc2)nc(SCc2cccc(Cl)c2)[nH]c1=O	TMEM16A inh 100 | TMEM16A reconf 83% | TMEM16A Ca cntr inactive | Parental YFP cnt inactive | ClC-1 inh inactive
CCOC(=O)c1cc(C)n(S(=O)(=O)c2ccc(C)cc2)c1C	TMEM16A inh 100 | TMEM16A reconf 18% | TMEM16A Ca cntr inactive | Parental YFP cnt inactive | ClC-1 inh inactive
Cc1cc(C(=O)CSc2nc(N)cc(=O)[nH]2)c(C)n1CC1CCCO1 (centres undefined)	none (no result: CHT inh, CHT PAM, TMEM16A inh)
COCCn1cnc2c1c(=O)n(CC(=O)NCC(F)(F)F)c(=O)n2Cc1ccccc1	none
COc1ccc(/C=C2\Oc3cc(OCC(=O)N4CCC[C@H]4C(=O)O)ccc3C2=O)c(OC)c1	none
O=C(Nc1nc(-c2ccc(F)cc2)cs1)C1CCN(C(=O)c2ccc(F)cc2)CC1	TMEM16A inh 25 | TMEM16A reconf 18% | TMEM16A Ca cntr inactive | Parental YFP cnt inactive | ClC-1 inh inactive
COc1cccc(NC(=O)C(NCCc2ccc(S(N)(=O)=O)cc2)c2ccccc2)c1 (centres undefined)	none
CCC(C(=O)OCC(=O)Nc1ccc(Cl)c(S(=O)(=O)N(C)C)c1)c1ccccc1 (centres undefined)	TMEM16A inh 25 | TMEM16A reconf 19.5% | TMEM16A Ca cntr inactive | Parental YFP cnt inactive | ClC-1 inh inactive
CC1CCCN(S(=O)(=O)c2ccc(C(=O)Nc3nnc(-c4ccccc4Cl)o3)cc2)C1 (centres undefined)	TMEM16A inh 100 | TMEM16A reconf 22.5% | TMEM16A Ca cntr inactive | Parental YFP cnt inactive | ClC-1 inh inactive
O=C1Nc2cc(C(=O)NCCCN3CCOCC3)ccc2S/C1=C/c1ccccc1F	none

Screening data (PubChem BioAssay)
